Results: PubChem BioAssay (NCATS)
Results filed as inconclusive are left out. A call without a number means that no potency is given here. Calls of active or inactive are those of the source. Calls come from the whole dose curve; as a rule, active = well fitted curve in the direction sought with a large enough effect; inconclusive = small, poorly fitted or top-dose-only effect, or another doubt; inactive = no such curve, though single readings can be large; an effect the other way counts as inactive or inconclusive.

Tests used:
[1] = P-glycoprotein substrates identified in KB-3-1 adenocarcinoma cell line, qHTS therapeutic library screen (AID 1346986); note: nearly all actives have a fitted effect of over 60% in size;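 note: potency is for cytotoxicity meaning loss of cell viability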
How it was run: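 Using luminescence to quantify ATP, parental and P-gp-overexpressing KB cells were compared after 72 h compound titration. KB-8-5-11 was also run with the P-gp inhibitor tariquidar.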

[2] = P-glycoprotein substrates identified in KB-8-5-11 adenocarcinoma cell line, qHTS therapeutic library screen (AID 1346987); note: nearly all actives have a fitted effect of over 65% in size
How it was run: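 In this qHTS, P-gp-rich KB-8-5-11 cells received library compounds across a concentration range. Viability was quantified by luminescence after 72 h at 37 degree C.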
Potency is the fitted concentration of half-maximal effect.

SMILES	Potency [1]	Potency [2]
CC(=O)OC1CC2C3(C)CCC(OC(=O)CC(=O)O)C(C)(C)C3CCC2(C)C2(C)CCC(C3(C)CCC(=O)O3)C12 (configuration not stated)	inactive	inactive
COc1c2c(c(CO)c3c1C(=O)OC3)OC1(C)CCC3(O)C(C)(C)OC(=O)CCC3(C)C1C2 (configuration not stated)	inactive	inactive
C=C(C)C(=O)O[C@H]1C[C@@](C)(O)C(=O)CC(O)/C(C)=C\[C@H]2OC(=O)C(=C)[C@H]12 (some centres not stated)	inactive	inactive
COC(=O)CCc1cc2ccoc2c(OC)c1O[C@@H]1O[C@H](CO)[C@@H](O)[C@H](O)[C@H]1O	inactive	inactive
CC(=O)/C=C/[C@H]1[C@](C)(O)[C@@H](O)[C@H](OC(C)=O)C2C(C)(C)CCC[C@@]21C (some centres not stated)	inactive	inactive
O=C(CC1C(=O)Nc2ccccc21)OC[C@H]1O[C@@H](OCCc2ccc(O)cc2)[C@H](O)[C@@H](O)[C@@H]1O (some centres not stated)	inactive	inactive
Nc1nccn2c(C3CCC(C(=O)O)CC3)nc(-c3cc4cccc(Cl)c4[nH]3)c12 (configuration not stated)	1640 nM (active)	1460 nM (active)
C=C1CC23CC1CCC2C12OC(=O)C(C)(CCC1O)C2C3C(=O)O (configuration not stated)	inactive	inactive
CC/C=C\C/C=C\C/C=C\CCCCCCCC(=O)OCC(O)COC1OC(CO)C(O)C(O)C1O (configuration not stated)	inactive	inactive
OC[C@H]1O[C@@H](OC[C@H]2O[C@@H](OC/C=C/c3ccccc3)[C@H](O)[C@@H](O)[C@@H]2O)[C@@H](O)[C@@H]1O	inactive	inactive
CC(C)C1=CC2C(CC[C@]2(C)O)[C@](C)(O)CC1 (some centres not stated)	inactive	inactive
